# The other results are listed elsewhere or left out. Values without a mark were called inactive. Active and inactive are the calls of the source.
# Experiments:
# [1] = target: Inward rectifier potassium channel 2 (Mus musculus) (UniProt P35561); assay: mouse Kir2.1 channel blockers, retest, confirmation, cell-based, FluxOR thallium flux, duplicate (AID 2032;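 active = Primary-screen hit whose thallium flux fell at least 3 control SD below untreated wells in both duplicates, with normal baseline fluorescence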); conditions: Kir2.1-expressing cells, FluxOR thallium flux fluorescence, at 10 µM; hits give low values
# [2] = nonspecific thallium flux effects in parental HEK293 cells, confirmation, counter-screen for Kir2.1 inhibitor project, cell-based, FluxOR thallium flux, duplicate, single concentration (AID 2105;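 active = dye signal at least 3 control SD above or below untreated wells in both duplicates, raw fluorescence within 3, either direction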;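 as to FluxOR signal as % of negative control (100 = no effect): percent is based on the flux ratio of peak minus minimum fluorescence over baseline F0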); conditions: FluxOR thallium flux fluorescence, at 10 µM; 0% = unstimulated blank wells
# [3] = target: Voltage-gated inwardly rectifying potassium channel KCNH2 (Homo sapiens) (UniProt Q12809); assay: hERG channel inhibition, counter-screen for Kir2.1 inhibitor project, cell-based, thallium flux (AID 2236); conditions: hERG-expressing cells, at 10 µM; hits give high values;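 also: host cells are CHO cells stably expressing hERG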
# [4] = target: Potassium channel subfamily K member 9 (Homo sapiens) (UniProt Q9NPC2); assay: KCNK9 channel inhibition, selectivity assay for Kir2.1 inhibitor project, cell-based (AID 2329); conditions: KCNK9-expressing cells, ion flux inhibition, at 10 µM; hits give high values
# [5] = target: Inward rectifier potassium channel 2 (Mus musculus) (UniProt P35561); assay: mouse Kir2.1 channel blockers, Kir2.1 inhibitor project, cell-based, secondary, automated electrophysiology (AID 463252); conditions: Kir2.1 cells, automated patch-clamp current inhibition, at 25 µM; hits give high values
# [6] = parental HEK293 membrane potential modulation, confirmation, counter-screen for TRPC6 modulator project, cell-based (AID 488924;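 active = membrane potential signal moves up or down beyond 5 SD from buffer-only wells, on both duplicate plates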); conditions: parental HEK293, membrane potential dye fluorescence; at 10 µM
# [7] = modulation of acetylcholine-evoked membrane potential, parental HEK293, confirmation, counter-screen for TRPC6 modulator project, cell-based, second counter-screen, membrane potential dye (AID 488926;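 active = membrane potential signal drops by more than 5 SD from the mean control signal, in both duplicate plates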); conditions: parental HEK293, membrane potential dye fluorescence; at 10 µM; after compound, maximal acetylcholine stimulation
# [8] = system: Transient receptor potential cation channel subfamily C member 4 (mouse); assay: TRPC4 modulation by TRPC6 hit compounds, confirmation, selectivity assay for TRPC6 modulator project, cell-based, HEK293 TRPC4/mu-opioid, membrane potential dye, mouse (AID 488927;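 active = membrane potential signal moved up or down beyond 5 SD of buffer control wells, in both duplicate plates, actives on both sides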;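 also: plate controls were assay buffer wells for no effect and DAMGO maximal-effect wells for full effect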); conditions: membrane potential fluorescence, at 10 µM
# [9] = system: TRPC4 (transient receptor potential cation channel C4), mouse; assay: TRPC4 inhibition by TRPC6 hit compounds, confirmation, selectivity assay for TRPC6 modulator project, cell-based, second screen, HEK293 TRPC4/mu-opioid, membrane potential dye (AID 488928;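 active = drop in membrane potential signal beyond 5 SD of the control wells in both duplicate plates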;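 also: TRPC4 counter screen for TRPC6 hits run under conditions tuned for TRPC6 not TRPC4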); conditions: membrane potential dye fluorescence, at 10 µM, stimulated with maximal-effect DAMGO; hits give high values
# [10] = target: Short transient receptor potential channel 6 (Mus musculus) (UniProt Q61143); assay: mouse TRPC6 channel inhibitors, confirmation, HEK293 cells, membrane potential dye, duplicate (AID 488960;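 active = fluorescence ratio falls more than 5 SD below the full-stimulation control mean, in both duplicate runs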;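 also: integrated fluorescence ratio of peak minus minimum over baseline after agonist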); conditions: ACh-evoked depolarization, at 10 µM; hits give high values
# [11] = nonspecific thallium flux increase in parental CHO-K1, confirmation, counter-screen for KCNQ2 potentiator project, cell-based, FluxOR thallium flux, duplicate (AID 2282;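 active = signal rise of at least 3 SD above the untreated control mean, in both duplicate wells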;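 also: counter screen of KCNQ2 potentiator hits so any rise reflects channel-independent effects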); conditions: parental CHO-K1 cells, FluxOR thallium flux fluorescence; at 10 µM; hits give high values; zero = vehicle mean+3SD, 100% = vehicle-minus-blank window
# [12] = target: Potassium voltage-gated channel subfamily KQT member 1 (Homo sapiens) (UniProt P51787); assay: human KCNQ1 channel potentiation off-target, confirmation, selectivity assay for KCNQ2 potentiator project, cell-based, CHO, FluxOR thallium flux (AID 2283;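 active = fluorescence ratio rise of at least 3 SD of vehicle wells above their mean, in both replicate wells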;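 also: 0% = vehicle mean plus 3 SD and 100% = vehicle minus unstimulated blank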); conditions: CHO KCNQ1 stable, FluxOR thallium flux fluorescence; at 10 µM; hits give high values; beyond 3SD, as % of vehicle-control signal
# [13] = target: Potassium voltage-gated channel subfamily KQT member 2 (Rattus norvegicus) (UniProt O88943); assay: rat KCNQ2 channel potentiators, confirmation, cell-based, CHO, FluxOR thallium flux, duplicate (AID 2287;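 active = fluorescence ratio rising 3 SD or more over the vehicle control mean in both replicates, plus primary screen hit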;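 also: peak minus minimum thallium fluorescence divided by baseline after K/Tl stimulus; 0% = vehicle mean plus 3 SD and 100% = vehicle minus unstimulated blank difference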); conditions: CHO-KCNQ2 cells, FluxOR thallium flux fluorescence; at 10 µM; hits give high values
# [14] = target: Inward rectifier potassium channel 2 (Mus musculus) (UniProt P35561); assay: PubChem AID 2345; conditions: HEK293 Kir2.1, FluxOR thallium flux fluorescence; at 10 µM; hits give high values;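 also: 0% = vehicle mean plus 3 SD and 100% = vehicle minus no-stimulus blank window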
# [15] = target: Short transient receptor potential channel 6 (Mus musculus) (UniProt Q61143); assay: mouse TRPC6 channel activators, confirmation, HEK293 cells, membrane potential dye, duplicate (AID 488961;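 active = ratio signal rise beyond 5 SD above unstimulated control wells' mean, seen in both duplicate runs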;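 also: plate controls were buffer EC0 wells for no effect and acetylcholine ECmax response for full effect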); conditions: HEK293-TRPC6 membrane potential dye fluorescence, FDSS, at 10 µM; hits give high values
# Sequence of Voltage-gated inwardly rectifying potassium channel KCNH2 (Homo sapiens) (Q12809 whole entry, looked up): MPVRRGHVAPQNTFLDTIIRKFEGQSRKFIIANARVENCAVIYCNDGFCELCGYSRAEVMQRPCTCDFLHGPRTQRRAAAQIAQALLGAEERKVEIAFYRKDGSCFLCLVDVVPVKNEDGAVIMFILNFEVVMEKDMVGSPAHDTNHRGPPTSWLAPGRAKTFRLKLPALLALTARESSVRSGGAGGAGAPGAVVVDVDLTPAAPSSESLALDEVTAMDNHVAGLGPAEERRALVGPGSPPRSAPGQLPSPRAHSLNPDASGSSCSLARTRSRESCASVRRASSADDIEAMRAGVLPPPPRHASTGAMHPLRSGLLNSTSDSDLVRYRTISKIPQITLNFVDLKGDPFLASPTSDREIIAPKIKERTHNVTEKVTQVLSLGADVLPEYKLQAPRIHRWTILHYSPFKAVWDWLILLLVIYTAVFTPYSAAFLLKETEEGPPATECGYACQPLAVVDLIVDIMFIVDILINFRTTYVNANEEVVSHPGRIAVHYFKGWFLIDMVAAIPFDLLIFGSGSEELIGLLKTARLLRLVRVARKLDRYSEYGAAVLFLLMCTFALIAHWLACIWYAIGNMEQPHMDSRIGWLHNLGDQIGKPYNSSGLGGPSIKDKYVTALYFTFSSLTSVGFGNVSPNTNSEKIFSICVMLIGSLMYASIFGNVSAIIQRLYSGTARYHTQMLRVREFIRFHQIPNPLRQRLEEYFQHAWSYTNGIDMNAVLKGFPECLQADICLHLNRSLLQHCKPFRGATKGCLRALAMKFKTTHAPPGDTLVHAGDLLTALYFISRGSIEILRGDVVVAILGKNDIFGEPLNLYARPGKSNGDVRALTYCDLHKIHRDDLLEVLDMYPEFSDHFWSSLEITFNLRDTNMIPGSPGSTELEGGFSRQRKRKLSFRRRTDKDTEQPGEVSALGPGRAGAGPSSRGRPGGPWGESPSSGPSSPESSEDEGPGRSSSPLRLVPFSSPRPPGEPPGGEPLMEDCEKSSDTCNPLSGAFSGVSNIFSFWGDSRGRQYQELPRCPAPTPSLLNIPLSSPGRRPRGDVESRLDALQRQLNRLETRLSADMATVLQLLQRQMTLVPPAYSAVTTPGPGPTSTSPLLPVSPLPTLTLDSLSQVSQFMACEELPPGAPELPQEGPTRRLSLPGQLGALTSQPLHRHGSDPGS
# Sequence of Inward rectifier potassium channel 2 (Mus musculus) (P35561 whole entry, looked up): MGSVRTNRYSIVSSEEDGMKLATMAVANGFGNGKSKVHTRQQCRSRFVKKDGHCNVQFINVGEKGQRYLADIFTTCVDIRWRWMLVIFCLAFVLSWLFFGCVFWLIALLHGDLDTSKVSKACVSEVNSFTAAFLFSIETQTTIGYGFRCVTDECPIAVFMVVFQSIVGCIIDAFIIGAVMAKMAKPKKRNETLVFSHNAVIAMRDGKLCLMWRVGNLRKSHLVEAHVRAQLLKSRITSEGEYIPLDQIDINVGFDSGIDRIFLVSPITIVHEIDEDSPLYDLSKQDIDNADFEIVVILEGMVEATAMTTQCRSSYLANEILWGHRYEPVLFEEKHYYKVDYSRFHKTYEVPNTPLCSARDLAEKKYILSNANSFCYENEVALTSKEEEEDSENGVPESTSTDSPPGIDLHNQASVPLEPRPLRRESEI
# Sequence of Potassium voltage-gated channel subfamily KQT member 1 (Homo sapiens) (P51787 whole entry, looked up): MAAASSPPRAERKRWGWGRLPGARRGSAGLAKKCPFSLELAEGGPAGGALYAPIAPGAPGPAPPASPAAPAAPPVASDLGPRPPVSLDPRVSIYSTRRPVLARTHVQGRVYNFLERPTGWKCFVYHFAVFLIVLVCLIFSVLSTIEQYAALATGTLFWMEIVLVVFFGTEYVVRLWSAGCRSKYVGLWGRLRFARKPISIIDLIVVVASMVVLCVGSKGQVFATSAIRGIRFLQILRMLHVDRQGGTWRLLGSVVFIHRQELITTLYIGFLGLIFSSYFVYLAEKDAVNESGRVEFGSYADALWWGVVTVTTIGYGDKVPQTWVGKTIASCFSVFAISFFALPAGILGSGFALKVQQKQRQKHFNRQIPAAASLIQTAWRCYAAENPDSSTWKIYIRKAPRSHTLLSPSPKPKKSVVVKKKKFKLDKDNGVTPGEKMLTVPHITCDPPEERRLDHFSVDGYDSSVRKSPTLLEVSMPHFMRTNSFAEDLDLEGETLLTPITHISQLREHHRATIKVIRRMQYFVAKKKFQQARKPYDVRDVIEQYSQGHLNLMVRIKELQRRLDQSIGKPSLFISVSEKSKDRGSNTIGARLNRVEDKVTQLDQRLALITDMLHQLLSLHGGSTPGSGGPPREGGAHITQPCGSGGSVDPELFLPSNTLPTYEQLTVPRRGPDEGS
# Sequence of Potassium voltage-gated channel subfamily KQT member 2 (Rattus norvegicus) (O88943 whole entry, looked up): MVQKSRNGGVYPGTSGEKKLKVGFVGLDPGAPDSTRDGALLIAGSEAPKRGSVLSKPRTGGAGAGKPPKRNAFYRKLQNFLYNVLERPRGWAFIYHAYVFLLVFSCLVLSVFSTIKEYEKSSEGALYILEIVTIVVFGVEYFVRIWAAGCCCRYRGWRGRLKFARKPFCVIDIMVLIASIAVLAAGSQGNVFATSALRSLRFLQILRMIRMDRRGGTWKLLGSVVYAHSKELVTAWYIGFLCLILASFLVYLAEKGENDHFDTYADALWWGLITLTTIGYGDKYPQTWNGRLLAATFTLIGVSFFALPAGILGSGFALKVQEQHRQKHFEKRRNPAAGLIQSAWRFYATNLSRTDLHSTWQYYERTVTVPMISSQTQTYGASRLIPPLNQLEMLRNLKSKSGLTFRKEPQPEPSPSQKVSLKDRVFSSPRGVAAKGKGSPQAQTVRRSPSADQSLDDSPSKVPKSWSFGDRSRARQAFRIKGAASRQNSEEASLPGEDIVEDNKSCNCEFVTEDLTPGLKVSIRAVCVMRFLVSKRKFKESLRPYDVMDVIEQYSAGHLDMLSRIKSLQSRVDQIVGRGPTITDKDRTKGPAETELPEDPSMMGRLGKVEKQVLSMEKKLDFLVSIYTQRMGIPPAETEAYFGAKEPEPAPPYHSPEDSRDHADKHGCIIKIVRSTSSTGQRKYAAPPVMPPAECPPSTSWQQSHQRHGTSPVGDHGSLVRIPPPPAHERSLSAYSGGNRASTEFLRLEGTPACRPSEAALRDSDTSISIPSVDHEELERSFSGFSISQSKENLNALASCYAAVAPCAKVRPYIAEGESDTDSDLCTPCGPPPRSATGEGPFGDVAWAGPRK
# Sequence of Short transient receptor potential channel 6 (Mus musculus) (Q61143 whole entry, looked up): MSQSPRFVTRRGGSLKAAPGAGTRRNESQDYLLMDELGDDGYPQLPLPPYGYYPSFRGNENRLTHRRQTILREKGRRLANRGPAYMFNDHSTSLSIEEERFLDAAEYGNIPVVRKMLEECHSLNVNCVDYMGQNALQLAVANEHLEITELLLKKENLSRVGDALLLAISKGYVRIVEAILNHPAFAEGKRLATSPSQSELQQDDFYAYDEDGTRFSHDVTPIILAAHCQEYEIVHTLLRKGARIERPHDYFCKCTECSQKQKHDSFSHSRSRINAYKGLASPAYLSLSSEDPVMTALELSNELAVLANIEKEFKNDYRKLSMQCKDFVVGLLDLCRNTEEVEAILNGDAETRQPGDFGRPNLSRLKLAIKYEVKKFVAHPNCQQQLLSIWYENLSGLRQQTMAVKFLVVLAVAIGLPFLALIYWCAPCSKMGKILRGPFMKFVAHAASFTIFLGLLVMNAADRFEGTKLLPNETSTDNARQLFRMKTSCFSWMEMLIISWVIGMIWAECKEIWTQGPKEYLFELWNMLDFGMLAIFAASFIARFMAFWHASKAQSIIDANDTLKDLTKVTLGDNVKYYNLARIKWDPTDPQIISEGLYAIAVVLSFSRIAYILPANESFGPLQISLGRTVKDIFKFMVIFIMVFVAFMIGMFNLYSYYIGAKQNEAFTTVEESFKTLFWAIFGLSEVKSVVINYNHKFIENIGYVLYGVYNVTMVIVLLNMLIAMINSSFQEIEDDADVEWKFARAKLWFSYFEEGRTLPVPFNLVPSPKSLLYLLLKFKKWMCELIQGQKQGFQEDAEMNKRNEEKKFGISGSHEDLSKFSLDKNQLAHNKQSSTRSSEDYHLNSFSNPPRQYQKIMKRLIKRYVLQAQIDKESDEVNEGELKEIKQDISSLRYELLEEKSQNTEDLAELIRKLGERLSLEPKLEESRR
structure (smiles),measurement,setting,value
O=C(Nc1cccc(-c2cscn2)c1)C1CCN(Cc2ccsc2)CC1,"Tl flux remaining, % of negative control (hits give low values)",[1],44% (active)
same,outcome,[2],inactive
same,inhibition,[3],51% (active)
same,outcome,[4],inactive
same,inhibition,[5],7.1% (active)
CC(C)(c1ccccc1)c1ccc(OCCN)cc1,"Tl flux remaining, % of negative control (hits give low values)",[1],30.5% (active)
same,outcome,[2],inactive
same,outcome,[3],inactive
same,outcome,[4],inactive
same,inhibition,[5],36.1% (active)
Cc1nnc(SCc2ccc(C(=O)c3ccc(Cl)cc3)o2)n1-c1ccccc1,"Tl flux remaining, % of negative control (hits give low values)",[1],66% (active)
same,outcome,[2],inactive
same,outcome,[3],inactive
same,outcome,[4],inactive
same,inhibition,[5],19% (active)
same,membrane potential signal change,[6],116% (active)
same,outcome,[7],inactive
same,"percent change from control (negative = decrease, positive = increase)",[8],23.5% (active)
same,outcome,[9],inactive
same,inhibition,[10],62% (active)
Clc1cccc(Cl)c1OCCOCCNCc1ccccc1,"Tl flux remaining, % of negative control (hits give low values)",[1],33% (active)
same,outcome,[2],inactive
same,outcome,[3],inactive
same,outcome,[4],inactive
same,inhibition,[5],69.6% (active)
C=CCNC(=S)/N=c1/ccccn1Cc1ccccc1,"Tl flux remaining, % of negative control (hits give low values)",[1],64% (active)
same,outcome,[2],inactive
CN(c1ccccc1)S(=O)(=O)c1ccc(Cl)c(C(=O)OCC(=O)NCc2ccco2)c1,outcome,[1],inactive
same,outcome,[2],inactive
same,activity increase over 3SD of controls,[11],-5.5%
same,activation over 3SD threshold,[12],-28.3%
same,"potentiation, less the hit threshold",[13],-1.3%
same,activity over 3SD threshold,[14],-38.2%
CC(NCc1ccccc1OC1CCCC1)c1ccccc1 (stereo unspecified),"Tl flux remaining, % of negative control (hits give low values)",[1],23.5% (active)
same,outcome,[2],inactive
same,outcome,[3],inactive
same,outcome,[4],inactive
same,inhibition,[5],23.4% (active)
same,membrane potential signal change,[6],416% (active)
same,outcome,[7],inactive
same,"percent change from control (negative = decrease, positive = increase)",[8],114% (active)
same,inhibition,[9],79.5% (active)
same,inhibition,[10],83% (active)
same,activation,[15],122% (active)
CC1(c2ccccc2Cl)NC(=O)N(CC(=O)NC(=O)NCc2ccco2)C1=O (stereo unspecified),outcome,[1],inactive
same,outcome,[2],inactive
same,activity increase over 3SD of controls,[11],15.2% (active)
same,activation over 3SD threshold,[12],-28.7%
same,"potentiation, less the hit threshold",[13],-11.8%
same,activity over 3SD threshold,[14],-15.3%
Cc1cc(C)nc(SCc2nnc(SCC(=O)OC3CCCCC3)o2)n1,"Tl flux remaining, % of negative control (hits give low values)",[1],28% (active)
same,outcome,[2],inactive
same,outcome,[3],inactive
same,outcome,[4],inactive
same,inhibition,[5],82.2% (active)
CC1=NN(C(=O)c2ccc(Br)cc2)C(O)(c2ccccc2)C1 (stereo unspecified),outcome,[1],inactive
same,FluxOR signal as % of negative control (100 = no effect),[2],73.5% (active)
same,activity increase over 3SD of controls,[11],-19%
same,activation over 3SD threshold,[12],-5.7%
same,"potentiation, less the hit threshold",[13],-11.5%
same,activity over 3SD threshold,[14],-31.6%

# Source: PubChem BioAssay
